This passage reports Potency results from PubChem BioAssay (Tox21).

Structures are written as SMILES. Calls of active or inactive are those of the source. A call without a number means that no potency is given here. The call rests on the fitted dose curve.

Sequence of Acetylcholinesterase (Homo sapiens) (P22303 whole entry, looked up): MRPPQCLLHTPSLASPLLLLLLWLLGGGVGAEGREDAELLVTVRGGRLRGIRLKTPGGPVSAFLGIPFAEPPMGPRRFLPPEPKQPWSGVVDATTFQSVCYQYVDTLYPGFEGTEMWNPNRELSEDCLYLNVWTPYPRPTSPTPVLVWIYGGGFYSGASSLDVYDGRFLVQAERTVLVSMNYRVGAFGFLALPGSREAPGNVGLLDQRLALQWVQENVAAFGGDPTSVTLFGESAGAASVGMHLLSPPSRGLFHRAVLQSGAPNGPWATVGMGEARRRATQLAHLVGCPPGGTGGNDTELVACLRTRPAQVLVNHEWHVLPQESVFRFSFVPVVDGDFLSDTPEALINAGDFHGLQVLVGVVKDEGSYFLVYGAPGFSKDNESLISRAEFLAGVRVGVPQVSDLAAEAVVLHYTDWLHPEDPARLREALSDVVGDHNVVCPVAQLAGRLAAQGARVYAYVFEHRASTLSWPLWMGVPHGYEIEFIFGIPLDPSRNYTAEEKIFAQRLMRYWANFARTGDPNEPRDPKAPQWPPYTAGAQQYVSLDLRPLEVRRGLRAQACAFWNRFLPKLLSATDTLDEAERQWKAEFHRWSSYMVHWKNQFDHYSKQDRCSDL

This test deals with Acetylcholinesterase (Homo sapiens) (UniProt P22303). Description: Acetylcholinesterase (AChE) small molecule antagonists: enzyme-based qHTS assay with human liver microsomes (AID 1347399). Further: nearly all actives have a fitted effect of over 60% in size. Particulars: Potency: qHTS inhibition; outcome: qHTS inhibition; series mostly up to 115 µM. The procedure, abridged:
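Recombinant human AChE (50 mU/mL in the enzyme mix) and human liver microsomes (0.25 mg/mL final) were preincubated with compound and NADPH (0.25 mg/mL final) for 30 min at 37 C. Acetylthiocholine/DTNB was then added; thiocholine was read colorimetrically after 10 min at room temperature.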
On the technique in general: In qHTS, concentration-response curves come from the screen itself.
As to `CCOc1ccc2nc(S(N)(=O)=O)sc2c1`, the Potency entry is “inactive”.

As for `Cc1ccc(Cl)cc1`, the Potency entry is “inactive”.

As for `OC/C=C/c1ccccc1`, the Potency result is “inactive”.

For the compound `NC(CCC(=O)O)C(=O)O` (stereo not drawn), the Potency entry was “inactive”.

In the case of `Nc1ncn([C@@H]2O[C@H](CO)[C@@H](O)[C@H]2O)c(=O)n1`, the Potency entry was “inactive”.

With `COC(C)(OC)OC`, the Potency entry is “inactive”.

`Cc1cc(C)c(S(=O)(=O)O)cc1N=Nc1cc(S(=O)(=O)O)c2ccccc2c1O`: the Potency result was “inactive”.

For `C[C@]12CCC(=O)C=C1C=C[C@@H]1[C@@H]2CC[C@@]2(C)[C@H]1CC[C@@]21CCC(=O)O1`, the Potency result was “inactive”.

Regarding `C=C(C)C(=O)OCCCCCCCCCCCCC`, the Potency entry is “inactive”.

On to `Brc1cc(Oc2cc(Br)c(Br)c(Br)c2Br)c(Br)c(Br)c1Br`, for which the Potency result was “inactive”.

Turning to `Nc1ccc(O)c(N)c1`, the Potency entry is “inactive”.

Turning to `CCCCC/C=C/CC(=O)OC`, the Potency entry was “inactive”.

Regarding `c1cnc2c(n1)CCCC2`, the Potency result was “inactive”.

For the compound `CCCNC(C)C(=O)Nc1c(C)csc1C(=O)OC` (stereo not drawn), the Potency result was “inactive”.

For the compound `c1ccc2ccccc2c1`, the Potency entry is “inactive”.

In the case of `O=C1C(CCS(=O)c2ccccc2)C(=O)N(c2ccccc2)N1c1ccccc1` (stereo not drawn), the Potency entry is “inactive”.

Turning to `OCc1ccc(Cl)cc1Cl`, the Potency result was “inactive”.

For `Oc1ccccc1C=NCc1ccccc1`, the Potency entry was “inactive”.

On to `CCOc1cccc(-n2cc(C(=O)N3CCN(c4cc(C(=O)O)c5ccccc5c4)CC3)nc2-c2ccc(C)cc2)c1`, for which the Potency result was “inactive”.

Regarding `Cc1ccc(S(=O)(=O)N=C=O)cc1`, the Potency entry is “inactive”.

`CCC(=O)OCCC(C)CCC=C(C)C` (stereo not drawn): the Potency result was “inactive”.

In the case of `c1ccc2nccnc2c1`, the Potency result is “inactive”.

In the case of `CC1(C)CCC[C@]2(C)[C@H]3CC(=O)O[C@]3(C)CC[C@@H]12`, the Potency result was “inactive”.
